This is an account of results in PubChem BioAssay (Tox21).

Assay [1] in a line: qHTS RealTime-Glo MT Cell Viability Assay in HepG2 cells - 40 hour (AID 1224870). Further: nearly all actives have a fitted effect of over 50% in size. Further: potency means the concentration at half of the fitted maximal effect. The essentials:
(§1)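 Real-time viability: cells seeded at 600 per well together with NanoLuc and cell-permeant prosubstrate, compounds added after 5 h incubation. Luminescence tracked at 0, 8, 16, 24, 32 and 40 h of exposure.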
Background: qHTS replaces the single test concentration by a dilution series.

Assay [2] in a line: A CellTox Green Cytotoxicity Assay to monitor cytotoxicity in HEK293 cells - 40 hour (AID 1224871). Further: nearly all actives have a fitted effect of over 45% in size. Further: potency means the concentration at half of the fitted maximal effect. The essentials:
(§2)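 Homogeneous no-lysis format: HEK293 cell suspension mixed with CellTox Green reagent, seeded, incubated 5 h at 37 C/5% CO2, then dosed by pintool with compound in DMSO.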

Assay [3] is described as follows: qHTS RealTime-Glo MT Cell Viability Assay in HepG2 cells - 8 hour (AID 1224873). Further: nearly all actives have a fitted effect of over 55% in size. The procedure, abridged: as §1
A short description of assay [4]: qHTS RealTime-Glo MT Cell Viability Assay in HEK293 cells - 40 hour (AID 1224874). Further: nearly all actives have a fitted effect of over 50% in size. Further: potency means the concentration at half of the fitted maximal effect. Conditions: RealTime-Glo luminescence; max response: hits give low values. The procedure, abridged: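 Measured as luminescence from the same continuously cultured HEK293 wells at successive time points (0, 8, 16, 24, 32, 40 h) after compound addition. Reagent present from seeding; dosing at 5 h; incubation 37 C.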

Assay [5] is described as follows: A CellTox Green Cytotoxicity Assay to monitor cytotoxicity in HEK293 cells - 24 hour (AID 1224875). Further: series mostly up to about 77 µM; nearly all actives have a fitted effect of over 45% in size. The essentials:
as §2

The nature of assay [6]: A CellTox Green Cytotoxicity Assay to monitor cytotoxicity in HepG2 cells - 16 hour (AID 1224876). Further: nearly all actives have a fitted effect of over 45% in size. Further: potency means the concentration at half of the fitted maximal effect. The essentials:
(§3)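 Fluorescent DNA-binding dye, 600 HepG2 cells/well, 5 h preincubation then compound in DMSO; same plates read at 0–40 h, 37 C.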

The nature of assay [7]: qHTS RealTime-Glo MT Cell Viability Assay in HepG2 cells - 32 hour (AID 1224877). Further: nearly all actives have a fitted effect of over 55% in size. The procedure, abridged:
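HepG2 suspension premixed with RealTime-Glo reagents is plated at 600 cells per well and left 5 h at 37 C/5% CO2. Compounds in DMSO then go in, and bioluminescence reflecting viable cell number is recorded over 40 h.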

Assay [8] in a line: A CellTox Green Cytotoxicity Assay to monitor cytotoxicity in HepG2 cells - 40 hour (AID 1224879). Further: nearly all actives have a fitted effect of over 40% in size. Further: potency means the concentration at half of the fitted maximal effect. The procedure, abridged: as §3
Assay [9] is described as follows: A CellTox Green Cytotoxicity Assay to monitor cytotoxicity in HepG2 cells - 24 hour (AID 1224878). Further: nearly all actives have a fitted effect of over 45% in size. The procedure, abridged: as §3
A short description of assay [10]: qHTS RealTime-Glo MT Cell Viability Assay in HEK293 cells - 16 hour (AID 1224872). Further: nearly all actives have a fitted effect of over 50% in size. Further: potency means the concentration at half of the fitted maximal effect. The procedure, abridged: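 Reads taken at 0, 8, 16, 24, 32 and 40 h from the same wells. HEK293 cells (600/well) carried RealTime-Glo reagents from seeding, with compound added after a 5 h settle at 37 C.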

Results filed as inconclusive are left out. A number with no mark means an inactive call. Calls of active or inactive are those of the source. The call rests on the fitted dose curve; in most records, active means well fitted curve in the direction sought with a large enough effect in the repeat runs; inconclusive means weak or mixed curves; inactive means no such curve, though single readings can be large; an effect the other way counts as inactive or inconclusive.
On the % scale 0 is the no-effect control and ±100 the full control effect.

Turning to `CNC(=O)c1c(I)c(NC(=O)CCCCC(=O)Nc2c(I)c(C(=O)O)c(I)c(C(=O)NC)c2I)c(I)c(C(=O)O)c1I`, the Potency result in assay [1], in assay [2], in assay [5], in assay [6], in assay [7] and in [8] was “inactive” throughout. In addition, the outcome in assay [3] was inactive. For the same compound, in assay [4], the max response was -0.381%.
In the case of `OCc1ccccn1`, the Potency entry in assay [1], in assay [2], in [5], in assay [6], in assay [7] and in [9] was “inactive” in each case. Further, the Potency entry in assay [8] is “inactive”. Besides, in assay [3], the result was inactive. Moreover, the max response in assay [4] is 11.2%.
`O=C(O)/C=C/c1ccc(/C=C/C(=O)O)cc1`: the Potency result in assay [1], in assay [2], in [5], in assay [6], in [7] and in assay [9] was “inactive” in each case. Moreover, the Potency result in assay [8] was “inactive”. In addition, the call in [3] was inactive. In addition, in assay [4], the max response was 3.8%.
`COC(=O)C1=C(C)NC(C)=C(C(=O)OCC(C)=O)C1c1ccccc1[N+](=O)[O-]` (stereo not given): the Potency entry in assay [1], in assay [2], in assay [10], in [5], in assay [6] and in assay [7] was “inactive” throughout. Also, in assay [8], the Potency result was “inactive”. In addition, in assay [4], the max response was -9.05%.
For the compound `CC(C)(O)Cc1ccccc1`, the Potency entry in assay [1], in assay [2], in [10], in [5], in assay [6] and in [7] was “inactive” each time. For the same compound, the Potency entry in assay [8] is “inactive”. In assay [3], the outcome was inactive.
With `CCCCc1ccc(N)cc1`, the Potency result in assay [1], in assay [2], in assay [10], in assay [5], in assay [6] and in assay [7] was “inactive” throughout. Also, the Potency result in [9] and in assay [8] was “inactive” each time. For the same compound, in assay [3], the compound was called inactive.
`CCCCCCCCC=O`: the Potency result in assay [1], in assay [2], in [10] and in assay [7] was “inactive” each time. Besides, the result in assay [3] was inactive. Moreover, the max response in assay [4] is -0.417%.
As for `Nc1ncnc2c1ncn2Cc1c(F)cccc1Cl`, the Potency result in assay [1], in [2], in assay [5], in [6], in [7] and in assay [9] was “inactive” throughout. Further, in [8], the Potency result is “inactive”. Also, the call in assay [3] was inactive. Also, in assay [4], the max response is -12.1%.
Consider `O=C(O)/C=C/c1ccc(Cn2ccnc2)cc1`, for which the Potency entry in assay [1], in [2], in assay [5], in assay [6], in [7] and in assay [9] was “inactive” in each case. Moreover, the Potency entry in assay [8] was “inactive”. Moreover, the call in assay [3] was inactive. In addition, the max response in assay [4] is 2.89%.
`CN(C)C(=O)C(CCN1CCC(O)(c2ccc(Cl)cc2)CC1)(c1ccccc1)c1ccccc1`: the Potency in assay [1] is 23.9 µM (active); in [2] it was 26.8 µM (active); in assay [10], 8.49 µM (active); in [4] it was 10.7 µM (active); in assay [6] it was 10.7 µM (active); in [8], 23.9 µM (active). Also, the call in assay [3] was inactive.
`CN1[C@@H]2CC[C@H]1CC(NC(=O)n1c(=O)[nH]c3ccccc31)C2` (stereo not given in full): the Potency entry in [1], in assay [2], in assay [10], in assay [6], in assay [9] and in [8] was “inactive” each time. For the same compound, the compound was classed as inactive in assay [3]. The max response in assay [4] was -2.86%.
In the case of `N#CCc1ccccc1[N+](=O)[O-]`, the Potency entry in assay [1], in assay [2], in assay [10], in [6], in assay [9] and in assay [8] was “inactive” each time. The compound was classed as inactive in assay [3]. Also, in [4], the max response is 9.34%.
As for `CCCCOCC(C)OCC(C)O` (stereo not given), the Potency entry in assay [1], in assay [2], in [10], in assay [6], in [7] and in assay [8] was “inactive” each time. Also, the call in assay [3] was inactive. The max response in [4] is 2.63%.
With `CN(C)CCn1nnnc1SCC1=C(C(=O)O)N2C(=O)[C@@H](NC(=O)Cc3csc(N)n3)[C@H]2SC1`, the Potency entry in assay [1], in [2], in assay [5], in [6], in [7] and in assay [9] was “inactive” in each case. For the same compound, in assay [8], the Potency result was “inactive”. The call in assay [3] was inactive. In addition, the max response in assay [4] is 13.3%.
Turning to `O=C(O)C(O)[C@H](O)[C@@H](O)[C@H](O)[C@H](O)CO` (stereo not given in full), the Potency result in [1], in assay [2], in assay [10], in assay [5], in assay [6] and in assay [7] was “inactive” in each case. In addition, the Potency result in assay [9] and in [8] was “inactive” throughout. In addition, the compound was classed as inactive in assay [3].
For the compound `C=C(C)[C@H]1CC=C(C)CC1`, the Potency entry in [1], in assay [2], in assay [5], in assay [6], in assay [7] and in assay [9] was “inactive” each time. The Potency result in assay [8] is “inactive”. In addition, in assay [3], the compound was classed as inactive. Besides, the max response in assay [4] is 0.727%.
Consider `c1ccc2cnncc2c1`, for which the Potency entry in assay [1], in assay [2], in assay [5], in assay [6], in assay [7] and in assay [9] was “inactive” each time. The Potency result in assay [8] is “inactive”. For the same compound, the call in assay [3] was inactive. Besides, the max response in [4] is 12.8%.
As to `CC(C)CCCC(C)NCCC(C)C` (stereo not given), the Potency result in [1], in [2], in [5], in assay [6], in [7] and in [9] was “inactive” in each case. Besides, the Potency result in assay [8] was “inactive”. Besides, the compound was classed as inactive in [3]. Besides, the max response in assay [4] was 0.252%.
As for `CCN1CCCC1CNC(=O)c1cc(S(N)(=O)=O)ccc1OC` (stereo not given), the Potency result in assay [1], in assay [2], in assay [10], in [5], in assay [6] and in [7] was “inactive” each time. Also, in assay [9], the Potency result was “inactive”. In assay [3], the outcome was inactive. Besides, in assay [8], the Potency was 43.6 µM (active).
On to `CC(C)CCCC(C)CCCC(C)CCCCC(C)CCCC(C)CCCC(C)C` (stereo not given), for which the Potency result in assay [1], in assay [2], in assay [5], in [6], in [7] and in assay [9] was “inactive” each time. In assay [8], the Potency entry was “inactive”. For the same compound, the call in [3] was inactive. Moreover, the max response in [4] is 3.24%.
For the compound `NS(=O)(=O)c1cc2c(cc1C(F)(F)F)NC(Cc1ccccc1)NS2(=O)=O` (stereo not given), the Potency result in [1], in [2], in assay [10], in assay [6], in assay [9] and in [8] was “inactive” throughout. The compound was classed as inactive in [3]. Besides, in assay [4], the max response is -7.67%.
As to `CCOC(=O)Cn1c(=O)sc2cccc(Cl)c21`, the Potency entry in [1], in assay [2], in [10], in assay [5], in [6] and in [9] was “inactive” each time. Also, in assay [8], the Potency entry was “inactive”. In addition, the max response in assay [4] was -10.9%.
With `NC(CS)C(=O)O` (stereo not given), the Potency result in assay [1], in assay [2], in assay [6], in [7] and in assay [8] was “inactive” throughout. Besides, the result in assay [3] was inactive. Moreover, the max response in [4] is 1.35%.
For `[O-][N+](=Nc1ccccc1)c1ccccc1`, the Potency entry in [1], in [10], in [6], in assay [7], in assay [9] and in assay [8] was “inactive” throughout. The compound was called inactive in assay [3]. Also, the max response in assay [4] was -1.34%.
